Sampled rows, rich in hits. Any-hit rate of the full collection: about 11%.
NIH3T3 tox = kills NIH 3T3 cells; NIH 3T3 viability, CellTiter-Glo ATP luminescence, 48-72 h; Potency, µM (highest dose often 96.7 µM), usual class: inhibitors; 94,000 compounds, 4.3% hits; AID 1345082; note: nearly all actives have a fitted effect of over 55% in size
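Cytotoxicity is measured as loss of cellular ATP: NIH 3T3 cells (400/well) are exposed to compound for 48 or 72 hr at 37 °C, then CellTiter-Glo luminescence is imaged after 10 min at room temperature.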
HEK cytotox = HEK 293 cell cytotoxicity | 94,000 compounds, 6.6% hits | Potency, µM (titrated, usually from 115 µM), usual class: inhibitors | HEK 293 viability, ATP luminescence (CellTiter-Glo), 48-72 h; note: nearly all actives have a fitted effect of over 60% in size
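Cytotoxicity was scored by loss of ATP-coupled luminescence (CellTiter-Glo) in HEK 293 cells. Compound treatment ran 48 or 72 hr at 37 degree Celsius, 5% CO2, 95% humidity.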
NPR1 antag = human Npr1 receptor antagonism; P16066; HEK293 hNpr1 GloSensor cGMP, ANP-stimulated luminescence; Potency, µM (doses to about 46.3 µM), hits mostly inhibitors; 76,000 compounds, 1.6% hits; AID 1347048; calls by dose curve; note: nearly all actives have a fitted effect of over 60% in size
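HEK293 cells stably expressing human Npr1 and cGMP GloSensor pGS-40F, loaded 2 h with 2% GloSensor reagent, given compound 30 min at room temperature. Luminescence read before and 20 min after 0.1 nM hNppA.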
FLuc inh = Photinus pyralis luciferase inhibition; P08659; purified P. pyralis luciferase, luminescence, biochemical; Potency, µM (series often up to 115 µM), hits mostly inhibitors; 76,000 compounds, 2.5% hits; AID 1347043; note: nearly all actives have a fitted effect of over 65% in size
Target sequence (P08659 whole entry, looked up): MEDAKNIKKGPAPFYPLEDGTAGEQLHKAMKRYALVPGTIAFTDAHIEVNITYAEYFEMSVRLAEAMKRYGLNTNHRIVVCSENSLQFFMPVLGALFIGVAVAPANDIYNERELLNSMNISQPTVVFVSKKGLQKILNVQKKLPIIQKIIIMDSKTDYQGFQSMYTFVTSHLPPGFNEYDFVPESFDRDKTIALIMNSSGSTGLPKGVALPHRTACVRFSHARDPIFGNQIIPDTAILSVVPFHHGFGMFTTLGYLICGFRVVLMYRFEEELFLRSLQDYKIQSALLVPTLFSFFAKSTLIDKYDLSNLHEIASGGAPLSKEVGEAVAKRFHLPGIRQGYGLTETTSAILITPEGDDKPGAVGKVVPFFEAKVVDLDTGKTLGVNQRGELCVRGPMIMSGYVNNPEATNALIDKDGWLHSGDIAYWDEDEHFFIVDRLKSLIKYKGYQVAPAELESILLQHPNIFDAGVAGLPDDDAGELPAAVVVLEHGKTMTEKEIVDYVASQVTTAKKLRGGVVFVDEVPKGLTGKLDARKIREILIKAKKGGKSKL
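Luminescence read by CCD imaging after purified firefly luciferase (10nM final) was added to substrate buffer holding 10uM D-luciferin and 10uM ATP, pH 7.5, pre-dosed with compound.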
Numbers stand for hits; . = inactive; ? = inconclusive; / = no result shown; ! = not confirmed by another sample. Unless noted, calls come from the whole dose curve; as a rule, active = well fitted curve in the direction sought with a large enough effect; inconclusive = small, poorly fitted or top-dose-only effect, or another doubt; inactive = no such curve, though single readings can be large; an effect the other way counts as inactive or inconclusive.

SMILES | NIH3T3 tox | HEK cytotox | NPR1 antag | FLuc inh
COCC(=O)N1CCCN(c2ccnc3ccnn23)CC1 | . | . | / | /
CCOCC(=O)N[C@@H]1CN(Cc2ccccc2)C[C@H]1CN(C)C | . | . | . | .
CC(C)NC(=O)N1CCCCCCNC(=O)[C@@H]2CCCC[C@@H]21 | . | . | . | .
COc1cccc(Nc2ncc3c(n2)C(C)(C(=O)NCc2cccnc2)CC3)c1 (centres undefined) | ? | 79µM | . | .
CC1(C(=O)NCc2ccc(F)cc2)COCc2cnc(Nc3ccccc3)nc21 (centres undefined) | ? | 79µM | ? | .
O=C(NCc1cccnc1)c1nc(-c2ccc(F)cc2)c2ccccn12 | ? | ? | . | .
Cc1ccc(CNC(=O)c2ccc3c(c2)CN(Cc2cccc(F)c2F)CCO3)cc1 | ? | 79µM | . | .
COc1ccc(CN2C[C@H]3CN(Cc4ccc(C(F)(F)F)cc4)CCN3C2=O)cc1 | ? | ? | ? | .
O=c1n(-c2ccc([N+](=O)[O-])cc2)nc2n1CCN(Cc1ccc(OC(F)(F)F)cc1)C2 | ? | 35µM | 18µM | .
Cc1cc(C)cc(-c2ccc(CN3C4CCC3CN(C(=O)c3ccncc3)C4)cc2)c1 | ? | 45µM | / | /
O=C1NC(=NC2CCCC2)C2(CCN(Cc3cccnc3)CC2)N1c1cc(F)cc(F)c1 | 32µM | . | / | /
CNC(=O)c1cn2cc(-c3cccc(C(F)(F)F)c3)sc2n1 | ? | 28.2µM | / | /
NC(=O)[C@@H](Cc1c[nH]c2ccccc12)NC(=O)[C@@]1(O)C[C@@H](O)[C@H](O)[C@@H](NC(=O)NC2CCCCC2)C1 | . | . | . | .
Cc1ccc(C2Cn3nnc(C(=O)N4CCC(C(=O)NCc5cccs5)CC4)c3CO2)cc1 (centres undefined) | . | . | . | 35µM
CCc1cccc2c(C(CC(=O)NCc3ccco3)c3ccc(C)cc3)c[nH]c12 (centres undefined) | ? | 35µM | . | .
CCCN(C)c1nccnc1OC1CCN(C(=O)c2ccc(F)cc2)C1 (centres undefined) | . | ? | . | 35µM
CC1=C[C@@H](CNC(=O)CCCC(=O)O)[C@H](C(C)C)C[C@H]1Cc1nc2ccc(Cl)cc2[nH]1 | . | . | . | .
COCC(=O)NC1CCC12CCN(C(=O)C1CC1)CC2 (centres undefined) | . | . | . | .
O=C(NCCc1ccccc1)c1cnc2n[nH]c(-c3ccccc3)c2n1 | ? | . | . | .
O=C(c1ccccc1OCC1CCCN(Cc2ccncc2F)C1)N1CCCC1 (centres undefined) | . | . | . | .
CCN1CCN(CC(=O)NCc2ccc3[nH]c(-c4ccc(F)cc4)c(C)c3c2)CC1 | 22.4µM | 17.8µM | . | ?
CC(C)(O)CCc1cccc(C(=O)NCCNc2cccnc2)c1 | ? | 31.6µM | . | .
N#Cc1ccc(C(=O)N2CCC(Cc3nc(C4CC4)n[nH]3)C2)cc1 (centres undefined) | ? | . | / | /
CS(=O)(=O)N1CC2(CCCN(CC3CC3)C2)Cc2ccccc21 (centres undefined) | . | . | / | /
F[C@@H]1CN(C2CCC2)C[C@@H]1OCc1nc2ccccc2o1 | . | . | . | 79.4µM
SMILES | NIH3T3 tox | HEK cytotox | NPR1 antag | FLuc inh
CN(CC(=O)N1CCC(CCOc2ccc(F)cc2)C1)S(=O)(=O)c1cccs1 (centres undefined) | ? | 50µM | ? | .
C=CCN(C)C(=O)[C@@H]1Cc2c[nH]c3cccc(c23)[C@H](CC(C)C)N1 | ? | ? | . | .
CN1C(=O)CC(C(=O)O)C12CCN(C(=O)C1(c3ccccc3)CC1)CC2 (centres undefined) | . | . | . | .
O=c1n(-c2ccncc2)nc2n1CCN(Cc1cccc3ccccc13)C2 | ? | 45µM | ? | .
CCN1C(=O)CCc2cc(NC(=O)c3ccc(F)cc3)ccc21 | ? | 40µM | . | ?
O=C(c1cccnc1)N1CCC2(CC1)CC(c1cccc(C(F)(F)F)c1)=NO2 | . | ? | / | /
COc1cccc(N2C(=O)NC(=NC3CCCCC3)C23CCCN(Cc2ccc(N(C)C)cc2)C3)c1 (centres undefined) | 28µM | 32µM | / | /
Cc1ccc([S+](=O)([O-])N2CCCC2C(=O)N2CCC(c3nc4ccncc4[nH]3)C2)cc1 (centres undefined) | . | . | / | /
O=C(COc1ccccc1)N1CCNc2cnc(Nc3cccc(F)c3)nc2C1 | ? | ? | . | .
COc1ccccc1Nc1ccnc(N2CCN(C(=O)c3ccccc3Cl)CC2)n1 | 40µM | ? | / | /
O=c1n(-c2ccc([N+](=O)[O-])cc2)nc2n1CCN(CC1CC1)C2 | ? | 35µM | ? | ?
CC(C)NC(=O)c1ccc(-c2nnc3ccc(NC(=O)C4CCC4)cn23)cc1 | . | ? | . | .
CC1(C(=O)NCc2cccnc2)CCc2cnc(Nc3ccccc3)nc21 (centres undefined) | 25µM | 89µM | . | .
CN1C(=O)C(c2ccccc2)CC12CCN(CCC(=O)O)CC2 (centres undefined) | . | . | . | .
O=C(NC1CCN(C(=O)c2ccc(-c3cncnc3)cc2)CC1)c1ccc(F)cc1 | . | ? | / | /
COc1ccccc1-c1cccc(CN2CCCC(C(=O)NCc3ccc4c(c3)OCO4)C2)c1 (centres undefined) | ? | 35.5µM | / | /
CC(NC(=O)c1csc2nc(-c3cccc(C(F)(F)F)c3)cn12)c1ccncn1 (centres undefined) | ? | ? | . | 39.8µM
COc1ccc(NC(=O)Cn2nc3n(c2=O)CCCC3)cc1 | . | . | . | .
COCCNC(=O)c1ccc(OC2CCN(CCc3ccccc3)CC2)c(Cl)c1 | ? | ? | . | .
O=C(NC1CCN(Cc2cccc(-c3ccc(F)c(F)c3)c2)CC1)c1ccc(C(F)(F)F)cc1 | . | . | / | /
Cc1cn2nc(C(=O)N3CCC(NC(=O)c4cc(Cl)ccc4F)CC3)cc2c(=O)[nH]1 | . | . | . | .
CCOc1cc2c(cn1)NCCN(Cc1ccccc1O)C2 | . | ? | . | .
CCc1nc2c(c(-c3ccc(O)cc3)n1)CCN(Cc1cccc(C(F)(F)F)c1)CC2 | 40µM | 45µM | ? | .
CC(=O)Oc1c(-c2ccc(NC(=O)c3cccs3)cc2)c(-c2cccc(F)c2)nn1-c1ccccc1 | ? | . | . | .
COc1cccc(C(=O)N2CCC(n3cc(-c4nc(-c5ccccc5)no4)nn3)CC2)c1 | ? | 45µM | ? | ?
CCOC(=O)[C@H]1C[C@]2(CCCCN(CCOC)C2=O)N(C(=O)Cc2cccs2)[C@H]1c1ccco1 | ? | 79µM | / | /
CCc1ccc(C(=O)N2CCC(Oc3nccnc3N(C)C)C2)cc1 (centres undefined) | . | ? | . | ?
CCOc1ccc(C(=O)NC2CCCN(c3cc(-c4ccc(OC)cc4)[nH]n3)C2)cc1OCC (centres undefined) | . | ? | . | .
CC(=O)N[C@H]1C[C@@H](Cc2cc(C(C)(C)C)on2)C1(C)C | ? | . | . | .

Screens from PubChem.
